# Laboratory results taken from PubChem BioAssay AID1224865 (Sanford-Burnham Center for Chemical Genomics, 2016).
# Hit rate of the full screen: of about 360,000 compounds, about 1,100 (0.31%) were called active. This is one part of a sample in which actives are shown more often than they occur. Unmarked numbers belong to inactive results. Cut-off read from the data, not from the text of the source: active = activity change above about 30% (passing the limit was not always enough); inactive = the rest.
# Molecular target: Hepatocyte nuclear factor 4-alpha (Homo sapiens) (UniProt P41235)
# Assay: change in binding of human HNF4A to DNA, primary screen, biochemical, fluorescence polarization, FITC-DNA (AID 1224865)
# Settings: 1 h, at 10 µM, active compounds read high
# Hepatocyte nuclear factor 4-alpha (Homo sapiens), sequence (P41235 whole entry, looked up): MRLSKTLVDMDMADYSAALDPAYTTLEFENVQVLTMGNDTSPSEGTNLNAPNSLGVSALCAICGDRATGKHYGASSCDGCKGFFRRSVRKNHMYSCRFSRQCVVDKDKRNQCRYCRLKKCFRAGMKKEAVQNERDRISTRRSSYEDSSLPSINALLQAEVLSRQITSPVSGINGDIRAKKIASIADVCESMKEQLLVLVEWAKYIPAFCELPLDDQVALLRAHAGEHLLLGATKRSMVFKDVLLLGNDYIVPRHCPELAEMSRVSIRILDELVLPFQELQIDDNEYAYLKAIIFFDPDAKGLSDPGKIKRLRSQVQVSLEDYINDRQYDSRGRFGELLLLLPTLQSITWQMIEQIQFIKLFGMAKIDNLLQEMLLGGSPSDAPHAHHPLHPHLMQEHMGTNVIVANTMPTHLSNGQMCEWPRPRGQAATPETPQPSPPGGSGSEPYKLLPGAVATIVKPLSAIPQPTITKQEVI
row,SMILES,activity change
1,O=C(CC1Nc2ccccc2NC1=O)Nc1ccccc1 (configuration not stated),7.95%
2,O=C(CC1SC(=Nc2ccccc2F)N(CCN2CCOCC2)C1=O)Nc1ccc(F)cc1F (configuration not stated),2.99%
3,CC(=O)NC(CC(=O)Nc1nc(-c2ccccc2)c(C(C)=O)s1)c1ccccc1 (configuration not stated),0.99%
4,CCn1nnc(NC(=O)c2c(OC)cccc2OC)n1,0.86%
5,CSc1ccc(C#N)cc1NC(=O)c1ccc(Cl)cc1,2.01%
6,O=C(Cn1[nH]c(=O)c2ccccc2c1=O)Nc1cccc(-c2nnc3n2CCCCC3)c1,1.84%
7,CCN(CC(=O)NCc1cccs1)C(=O)/C=C/c1ccc(C)cc1,0.98%
8,COc1ccccc1CCNC(=O)CN1C(=O)NC2(CCCC2)C1=O,1.6%
9,COc1cccc(OC)c1C(=O)Nc1ccc(Cc2ccncc2)cc1,41.2% (active)
10,O=C(Nc1ccccc1)c1ccccc1Br,-2.18%
11,CC(C)c1ccc2oc(=O)cc(CN3CCN(Cc4ccccc4)CC3)c2c1,2.71%
12,CC1=C(C(=O)Nc2cccc(C(=O)NCC(C)c3ccccc3)c2)SCCO1 (configuration not stated),-3.05%
13,CC1C(=O)N2CCCc3cc(S(=O)(=O)NCc4ccc(F)cc4)cc1c32 (configuration not stated),-0.59%
14,Cc1ccccc1OCCOc1ccc([N+](=O)[O-])cc1/C=N/n1cnnc1,0.85%
15,Cc1nc(-c2ccccc2)cn2c1nc1ccccc12,43.5% (active)
16,Clc1cccc(Cc2c(-c3cccc(Cl)c3)nc3ccc(Cl)cn23)c1,8.89%
17,COc1ccc(CN2CCCCC2C)cc1OC (configuration not stated),-0.13%
18,CC1C(=O)Nc2ccccc2N1C(=O)c1ccc(F)cc1F (configuration not stated),2.72%
19,Cc1ccc(N2C(=O)C(CC(=O)Nc3cccc(F)c3)N(CCc3ccncc3)C2=O)cc1 (configuration not stated),0.66%
20,CC(C)c1ccc(-c2nn[nH]n2)cc1,-1.88%
21,Cc1cc(=O)oc2cc(OC(C)C(=O)Nc3ccc(N4CCOCC4)cc3)ccc12 (configuration not stated),-19.2%
22,NC(=O)Cn1nc([N+](=O)[O-])nc1Oc1ccc(Br)cc1,3.81%
23,Cc1ccc(S(=O)(=O)c2ccc(Cl)cc2)cc1S(=O)(=O)NC(C(=O)O)C(C)C (configuration not stated),-3.32%
24,COc1ccccc1N1CCN(C(=O)C(=O)N/N=C/c2ccccc2F)CC1,-1.71%

row,SMILES,activity change
1,CCC(C)N1C(=O)S/C(=C/c2ccc(Sc3nc4ccccc4[nH]3)o2)C1=O (configuration not stated),77.3% (active)
2,Cc1sc2nc(-c3ccccc3F)oc(=O)c2c1C,0.82%
3,C=CCn1c(SCC(=O)NC23CC4CC(CC(C4)C2)C3)nc(O)cc1=O,2.14%
4,Cc1ccc(CSCC2Nc3ccc(C(=O)N4CCN(c5ccc(F)cc5)CC4)cc3NC2=O)cc1 (configuration not stated),37.8% (active)
5,O=C(NN1C(=O)C2C3C=CC(C3)C2C1=O)c1ccco1 (configuration not stated),1.06%
6,O=C(Cn1nnc(-c2ccc(CN3CCOCC3)cc2)n1)NC1CCCCC1,4.12%
7,Cc1ccc2nc(-c3cccnc3)c(NC3CCCC3)n2c1,6.3%
8,N[C@@H](Cc1ccccc1)C(=O)N1CCOCC1,2.36%
9,COc1cc(/C=C(\C#N)c2nc3c(s2)CC(C)CC3)ccc1O (configuration not stated),74% (active)
10,COc1ccc(/C(C)=N/N2CCOCC2)c(O)c1,1.11%
11,O=C(Nc1cc(Cl)ccc1N1CCOCC1)c1ccc(N2CCCC2=O)cc1,-2.01%
12,O=C(NC(=S)Nc1ncccn1)c1ccccc1Br,1.65%
13,O=C(COC(=O)/C=C/c1ccc(S(=O)(=O)N2CCCCCC2)cc1)NCc1ccccc1Cl,-2.22%
14,COC(=O)CSc1ccc2nnc(CCNS(=O)(=O)c3ccc(C)cc3)n2n1,-1.91%
15,CCN(CC)C(=O)CSC(Nc1cccc(F)c1)=C(C#N)C#N,44.9% (active)
16,Cc1ccc(Cl)cc1N1CCN(C(=O)c2cccc3c(=O)c(C)c(-c4ccccc4)oc23)CC1,-0.99%
17,C/C(=N/Nc1nc(-c2ccccc2)c(CC(=O)O)s1)c1ccccc1,48.6% (active)
18,Cc1cccc2cc3c(N)c(C(=O)N4CCCc5ccccc54)sc3nc12,47.6% (active)
19,Fc1cccc(Cc2c(-c3cccc(Cl)c3)nc3ccc(Br)cn23)c1,42.3% (active)
20,C=CCn1c(SCc2cccc(F)c2)nc2cc(C(=O)N3CCC(C(N)=O)CC3)ccc2c1=O,2.05%
21,O=C(CO/N=C/c1ccc(OC(F)F)cc1)NCc1ccc(F)cc1,-1.87%
22,NNc1cccc(C=Cc2ccccc2)cc1=O,37.5% (active)
23,CC(=O)Nc1ccc(S(=O)(=O)N2CCC(C(=O)NC3CC3)CC2)cc1,-2.11%
24,COc1ccc(-c2ccc(C(=O)NCCN3CCOCC3)c3occc23)c(C)c1,-3.94%

row,SMILES,activity change
1,Cc1cc(NC(=O)CSc2nc(=O)cc(N)n2-c2ccc(F)cc2)no1,-1.93%
2,CCc1nnc(NC(=O)CSc2nc(SC)ns2)s1,0.21%
3,O=C(CCc1nnc2ccc(NCCCN3CCCC3=O)nn12)NCc1ccccc1Cl,1.08%
4,CC1(C)C/C(=C(/C#N)C(N)=O)CCO1,-0.48%
5,Cc1cccn2c(=O)c(C=O)c(Nc3ccc(S(N)(=O)=O)cc3)nc12,-2.3%
6,Cc1cc(C(=O)CC#N)c(C)n1-c1c(C)n(C)n(-c2ccccc2)c1=O,11.5%
7,O=C(O)c1ccc(N/N=C/c2ccc3ncccc3c2)cc1,-1.15%
8,O=S(=O)(Cc1ccccc1)c1nc2ccccc2n1Cc1ccccn1,-0.31%
9,CC1CCN(c2ccc3c(c2)S(=O)(=O)c2cc(C(=O)O)ccc2C3=O)CC1,14.3%
10,CC(C)c1ccc(Nc2nnc(SCC(=O)c3nnc(-c4ccccc4)o3)s2)cc1,7.36%
11,CC(C)Oc1ccc(C(=O)NCC(=O)Nc2ccc3c(c2)CCC3)cc1,-0.66%
12,O=C(COC(=O)c1cc(S(=O)(=O)N2CCOCC2)ccc1F)NC1CC1,-0.17%
13,Cc1ccc(S(=O)(=O)N2CC(O)C[C@H]2C(=O)OCC(=O)Nc2ccc(N3CCOCC3)cc2)cc1C (some centres not stated),-2.65%
14,O=C1/C(=C/c2coc3ccc(O)cc3c2=O)SC(=S)N1c1ccccc1,55.6% (active)
15,O=C1CSC(c2cccc(F)c2)N1c1ccc(O)cc1 (configuration not stated),1.06%
16,Cc1cccn2c(=O)c(/C=C3\SC(=S)N(CC(C)C)C3=O)c(NCCCOC(C)C)nc12,82.9% (active)
17,O=C1COc2ccc(S(=O)(=O)NCCc3ccc(Cl)cc3)cc2N1,1.98%
18,c1ccc2cc3[nH]c(CN4CCCCC4)nc3cc2c1,33.4% (active)
19,CC(NC(=O)C(C)(C)C)C(c1cccs1)N1CCN(Cc2ccccc2)CC1 (configuration not stated),-1.5%
20,CN(C)c1ccc(/C=C2\NC(=S)N(Cc3ccccc3)C2=O)cc1,128%
21,O=C(COC(=O)c1ccc(F)c(S(=O)(=O)N2CCOCC2)c1)NCc1ccc2c(c1)OCO2,2.9%
22,CCN(/N=C/c1ccc(N(C)C)cc1)c1nc2ccccc2[nH]1,-0.96%
23,CN(C)c1ccc(-n2cccc2/C=N/n2cnnc2)cc1,-0.7%
24,COC(=O)C1=C(C(=O)OC)C2(OC1c1ccc(Br)cc1)C(=O)c1ccccc1C2=O (configuration not stated),0.81%
